In PubChem BioAssay (EPA / NIEHS) one finds outcome and AC50 data, which are given here for 14 compounds.

Inconclusive results are not listed. The source made the active and inactive calls. The calls were made as follows, unless noted: active = hit-call score of the fitted dose curve at least 0.9, where 1 is the maximum; inactive = score below 0.9.

In test [1] the target is human RAR-related Orphan Receptor beta (RORb), RORB (gene 6096) (UniProt Q92753). The test is described as follows: ATG_RORb_TRANS: Attagene TRANS-FACTORIAL HepG2 Assay for human RAR-related Orphan Receptor beta (RORb) (AID 2283010; active = hit-call score of the fitted dose curve at least 0.9, where 1 is the maximum). In a few lines:
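HepG2 cells transiently transfected with GAL4-UAS reporter units expressing chimeric NR-Gal4 protein; reporter mRNA measured 24 h after dosing by RT-PCR, 6-FAM labelling and capillary electrophoresis. Gain-of-signal fitted relative to DMSO baseline.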

Read-out in test [2]: E-selectin (Homo sapiens) (UniProt P16581)
In words: BSK_3C_Eselectin: BioMAP Diversity Plus: 3C Assay for Eselectin Biomarker Activity (AID 2283015). The settings on record: primary human endothelial cells (HUVEC); actives raise or lower the signal. In a few lines: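 HUVEC, 3C stimulation; compound exposure 24 h; E-selectin by ELISA; gain- or loss-of-signal fitted bidirectionally vs DMSO baseline.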

Read-out in test [3]: Interleukin-1 alpha (IL1a), IL1A (gene 3552)
In words: BSK_BE3C_IL1a: BioMAP Diversity Plus: BE3C Assay for Interleukin-1 alpha (IL1a) Biomarker Activity (AID 2283016). The conditions noted are these: primary human bronchial epithelial cells; actives raise or lower the signal. An outline of the steps: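 Human primary bronchial epithelial cells, 24 h chemical exposure; IL-1a quantified by ELISA, fitted bidirectionally against DMSO. Cytotoxicity assessed in parallel by SRB total-protein staining at the time of measurement.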

Read-out in test [4]: Monocyte Chemoattractant Protein-1 (MCP1), CCL2 (gene 6347)
The test is described as follows: BSK_3C_MCP1: BioMAP Diversity Plus: 3C Assay for Monocyte Chemoattractant Protein-1 (MCP1) Biomarker Activity (AID 2283017). The settings on record: primary human endothelial cells (HUVEC); actives raise or lower the signal. An outline of the steps:
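HUVEC, 3C system; 24 h chemical exposure; MCP-1 by ELISA; bidirectional curve fit vs DMSO baseline.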

Read-out in test [5]: Monocyte Chemoattractant Protein-1 (MCP1), CCL2 (gene 6347)
In words: BSK_4H_MCP1: BioMAP Diversity Plus: 4H Assay for Monocyte Chemoattractant Protein-1 (MCP1) Biomarker Activity (AID 2283018). The settings on record: primary human endothelial cells (HUVEC); actives raise or lower the signal. In a few lines:
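Human umbilical vein endothelial cells (4H system) exposed to chemicals for 24 h in 96-well format. MCP-1 measured by ELISA; bidirectional fitting against DMSO, with SRB total-protein staining in parallel cultures for cytotoxicity.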

Read-out in test [6]: Human Leukocyte Antigen - DR isotype (HLADR), HLA-DRA (gene 3122)
In words: BSK_3C_HLADR: BioMAP Diversity Plus: 3C Assay for Human Leukocyte Antigen - DR isotype (HLADR) Biomarker Activity (AID 2283019).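 As to outcome: ELISA of cell-surface HLA-DR on HUVEC 24 h after dosing.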 The settings on record: primary human endothelial cells (HUVEC); actives raise or lower the signal. An outline of the steps: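 HUVEC, 3C stimulation, 24 h post-dose; HLA-DR by ELISA; bidirectional curve fit vs DMSO baseline; gain or loss of signal scored.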

Read-out in test [7]: Interleukin-8 (IL8), CXCL8 (gene 3576)
The test is described as follows: BSK_3C_IL8: BioMAP Diversity Plus: 3C Assay for Interleukin-8 (IL8) Biomarker Activity (AID 2283020). The settings on record: primary human endothelial cells (HUVEC); actives raise or lower the signal. In a few lines: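 Primary human umbilical vein endothelial cells were dosed for 24 h. IL-8 was quantified by ELISA and fitted bidirectionally against DMSO. Cytotoxicity was assessed in parallel cultures by SRB staining at 560 nm.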

Read-out in test [8]: Monokine induced gamma interferon (MIG), CXCL9 (gene 4283)
The test is described as follows: BSK_3C_MIG: BioMAP Diversity Plus: 3C Assay for Monokine induced gamma interferon (MIG) Biomarker Activity (AID 2283021). The settings on record: primary human endothelial cells (HUVEC); actives raise or lower the signal. In a few lines: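 HUVEC primary endothelial cultures dosed with chemical; MIG quantified by ELISA at 24 h. Data fitted bidirectionally against DMSO control, with parallel SRB total-protein staining for cytotoxicity.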

Test [9] deals with human Vitamin D Receptor (VDR), VDR (gene 7421) (UniProt P11473). In words: ATG_VDR_TRANS: Attagene TRANS-FACTORIAL HepG2 Assay for human Vitamin D Receptor (VDR) (AID 2283022; active = hit-call score of the fitted dose curve at least 0.9, where 1 is the maximum). In a few lines: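 RT-PCR/capillary electrophoresis read-out of reporter mRNA induction in transiently transfected HepG2; 24 h dosing; chimeric NR-Gal4 (TRANS format); gain-of-signal fit against DMSO baseline.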

Test [10] in a line: BSK_3C_SRB: Viability Assessment in the BioMAP Diversity Plus: 3C Assay (AID 2283023).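 Also: fitted both ways against DMSO so a hit may be signal rise or drop.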 The settings on record: primary human endothelial cells (HUVEC). An outline of the steps:
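HUVEC, 24 h post-dose; 10% TCA fix, 0.1% SRB stain, A560 nm. Bidirectional curve fit vs DMSO negative control.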

Read-out in test [11]: Matrix Metallopeptidase 1 (MMP1), MMP1 (gene 4312)
The test is described as follows: BSK_BE3C_MMP1: BioMAP Diversity Plus: BE3C Assay for Matrix Metallopeptidase 1 (MMP1) Biomarker Activity (AID 2283024). The conditions noted are these: primary human bronchial epithelial cells; actives raise or lower the signal. An outline of the steps: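 Human primary bronchial epithelial cells (BE3C system) dosed for 24 h; MMP-1 quantified by ELISA. Bidirectional fit against DMSO; cytotoxicity tracked in parallel cultures by SRB total-protein staining.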

Test [12] in a line: BSK_3C_Vis: BioMAP Diversity Plus: 3C Assay for Morphology Visualization (AID 2283025).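 Also: fitted both ways so gain or loss versus DMSO counts.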 The settings on record: primary human endothelial cells (HUVEC). An outline of the steps:
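Human umbilical vein endothelial cell morphology was inspected by light microscopy 24 h after chemical dosing; scored bidirectionally relative to DMSO.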

The nature of test [13]: BSK_4H_SRB: Viability Assessment in the BioMAP Diversity Plus: 4H Assay (AID 2283027).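 Also: cells exposed to compound for 24 h before staining.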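 As to AC50: curves fitted both ways versus DMSO so AC50 may be loss or gain.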 The settings on record: primary human endothelial cells (HUVEC). In a few lines:
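Human umbilical vein endothelial cells, 24 h after chemical dosing; total protein measured by 0.1% sulforhodamine B staining after 10% TCA fixation, read at 560 nm. Bidirectional fitting against DMSO.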

Test [14] can be described thus: BSK_BE3C_SRB: Viability Assessment in the BioMAP Diversity Plus: BE3C Assay (AID 2283028). The settings on record: primary human bronchial epithelial cells. An outline of the steps:
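Primary human bronchial epithelium; chemical dosing, 24 h; 10% TCA fix, 0.1% SRB stain, A560; bidirectional fit vs DMSO baseline.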

Test [15] deals with human RAR-related Orphan Receptor gamma (RORg), RORC (gene 6097) (UniProt P51449). The test is described as follows: ATG_RORg_TRANS: Attagene TRANS-FACTORIAL HepG2 Assay for human RAR-related Orphan Receptor gamma (RORg) (AID 2283011; active = hit-call score of the fitted dose curve at least 0.9, where 1 is the maximum). In a few lines:
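Transient MRTU transfection of HepG2 (TRANS format, exogenous NR-Gal4 chimera). 24 h dosing. Total RNA → oligo(dT) RT → PCR → 6-FAM labelling → HpaI cut → CE. Gain vs DMSO.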

The target in test [16] is Retinoic acid receptor RXR-alpha (Homo sapiens) (UniProt P19793). In words: ATG_RXRa_TRANS: Attagene TRANS-FACTORIAL HepG2 Assay for human Retinoid X Receptor alpha (RXRa) (AID 2283012; active = hit-call score of the fitted dose curve at least 0.9, where 1 is the maximum). An outline of the steps:
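HepG2 cells transiently transfected with GAL4-UAS reporter units and chimeric RXRa-Gal4 protein, treated 24 h. Reporter mRNA measured by RT-PCR, fluorescent labelling, HpaI digestion and capillary electrophoresis. Induction fitted against DMSO.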

Test [17] addresses human Retinoid X Receptor beta (RXRb), RXRB (gene 6257) (UniProt P28702). In words: ATG_RXRb_TRANS: Attagene TRANS-FACTORIAL HepG2 Assay for human Retinoid X Receptor beta (RXRb) (AID 2283013; active = hit-call score of the fitted dose curve at least 0.9, where 1 is the maximum). An outline of the steps: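 HepG2 cells were transiently transfected with multiplexed GAL4-UAS reporters and a chimeric RXRb-Gal4 construct, then exposed for 24 h. Reporter mRNA was quantified by RT-PCR, FAM labeling, HpaI digestion and capillary electrophoresis; gain of signal was scored against DMSO.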

The target in test [18] is human Thyroid Receptor alpha (THRa1), THRA (gene 7067) (UniProt P10827). In words: ATG_THRa1_TRANS: Attagene TRANS-FACTORIAL HepG2 Assay for human Thyroid Receptor alpha (THRa1) (AID 2283014; active = hit-call score of the fitted dose curve at least 0.9, where 1 is the maximum). An outline of the steps:
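Transient HepG2 transfection, NR-Gal4 chimera driving GAL4-UAS reporters; 24 h compound exposure; total RNA, oligo(dT) RT, PCR, fluorescent primer extension, capillary electrophoresis. Upward direction vs DMSO control.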

Read-out in test [19]: Pselectin, SELP (gene 6403)
In words: BSK_4H_Pselectin: BioMAP Diversity Plus: 4H Assay for Pselectin Biomarker Activity (AID 2283026). The conditions noted are these: primary human endothelial cells (HUVEC); actives raise or lower the signal. An outline of the steps:
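Primary human umbilical vein endothelial cells were treated 24 h, and cell-surface P-selectin was then quantified by ELISA. Bidirectional fit versus DMSO; cytotoxicity checked in parallel cultures by SRB total-protein staining.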

Test [20] has as its target human Retinoic Acid Receptor gamma (RARg), RARG (gene 5916) (UniProt P13631). In words: ATG_RARg_TRANS: Attagene TRANS-FACTORIAL HepG2 Assay for human Retinoic Acid Receptor gamma (RARg) (AID 2283009; active = hit-call score of the fitted dose curve at least 0.9, where 1 is the maximum). An outline of the steps:
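HepG2 transiently transfected with GAL4-UAS reporter units and chimeric NR-Gal4 constructs; 24 h compound exposure. Reporter mRNA quantified by RT-PCR, FAM labeling, HpaI digestion and capillary electrophoresis; gain-of-signal versus DMSO.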

Chain of Retinoic acid receptor RXR-alpha (Homo sapiens) (P19793 whole entry, looked up, the tested form may be a part): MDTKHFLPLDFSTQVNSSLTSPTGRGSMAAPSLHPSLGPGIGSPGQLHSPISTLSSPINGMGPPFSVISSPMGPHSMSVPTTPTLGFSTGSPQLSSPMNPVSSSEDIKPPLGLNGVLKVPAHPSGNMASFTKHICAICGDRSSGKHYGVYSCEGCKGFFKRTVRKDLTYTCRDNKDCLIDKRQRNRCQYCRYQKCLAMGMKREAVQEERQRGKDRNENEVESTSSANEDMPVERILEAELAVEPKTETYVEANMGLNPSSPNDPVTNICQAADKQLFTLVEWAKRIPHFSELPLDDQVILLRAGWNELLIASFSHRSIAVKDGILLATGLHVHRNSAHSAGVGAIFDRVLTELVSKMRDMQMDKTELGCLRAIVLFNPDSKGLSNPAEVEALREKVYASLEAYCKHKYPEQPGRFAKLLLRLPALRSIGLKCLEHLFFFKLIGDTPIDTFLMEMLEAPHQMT
Chain of human RAR-related Orphan Receptor gamma (RORg), RORC (gene 6097) (P51449 whole entry, looked up, the tested form may be a part): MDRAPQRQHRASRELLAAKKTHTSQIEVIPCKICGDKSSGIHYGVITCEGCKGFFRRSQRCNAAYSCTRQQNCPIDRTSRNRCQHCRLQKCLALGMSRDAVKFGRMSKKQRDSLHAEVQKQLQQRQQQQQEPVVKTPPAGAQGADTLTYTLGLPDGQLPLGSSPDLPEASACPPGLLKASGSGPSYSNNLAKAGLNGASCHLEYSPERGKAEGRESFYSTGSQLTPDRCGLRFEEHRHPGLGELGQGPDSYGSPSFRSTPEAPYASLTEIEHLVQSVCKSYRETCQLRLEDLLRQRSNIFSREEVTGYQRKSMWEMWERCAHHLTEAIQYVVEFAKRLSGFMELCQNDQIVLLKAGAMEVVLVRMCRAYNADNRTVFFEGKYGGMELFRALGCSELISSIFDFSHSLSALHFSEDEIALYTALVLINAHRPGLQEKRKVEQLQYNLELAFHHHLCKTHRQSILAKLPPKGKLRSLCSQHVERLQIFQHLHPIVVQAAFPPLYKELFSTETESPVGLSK
Chain of human Retinoid X Receptor beta (RXRb), RXRB (gene 6257) (P28702 whole entry, looked up, the tested form may be a part): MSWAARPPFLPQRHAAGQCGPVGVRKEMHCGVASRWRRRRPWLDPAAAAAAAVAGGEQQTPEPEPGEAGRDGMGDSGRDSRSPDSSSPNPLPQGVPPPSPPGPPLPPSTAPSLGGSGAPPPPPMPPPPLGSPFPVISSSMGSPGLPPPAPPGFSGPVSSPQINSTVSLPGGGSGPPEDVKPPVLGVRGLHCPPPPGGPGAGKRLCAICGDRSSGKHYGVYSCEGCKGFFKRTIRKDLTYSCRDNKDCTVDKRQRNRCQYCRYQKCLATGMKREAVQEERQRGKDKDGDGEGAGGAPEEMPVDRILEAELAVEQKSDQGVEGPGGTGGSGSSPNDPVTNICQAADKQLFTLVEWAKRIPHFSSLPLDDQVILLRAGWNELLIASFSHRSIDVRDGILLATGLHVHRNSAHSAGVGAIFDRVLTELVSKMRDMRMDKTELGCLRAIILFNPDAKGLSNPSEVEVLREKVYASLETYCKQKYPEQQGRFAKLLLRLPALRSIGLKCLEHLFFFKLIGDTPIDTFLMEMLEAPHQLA
Chain of human Thyroid Receptor alpha (THRa1), THRA (gene 7067) (P10827 whole entry, looked up, the tested form may be a part): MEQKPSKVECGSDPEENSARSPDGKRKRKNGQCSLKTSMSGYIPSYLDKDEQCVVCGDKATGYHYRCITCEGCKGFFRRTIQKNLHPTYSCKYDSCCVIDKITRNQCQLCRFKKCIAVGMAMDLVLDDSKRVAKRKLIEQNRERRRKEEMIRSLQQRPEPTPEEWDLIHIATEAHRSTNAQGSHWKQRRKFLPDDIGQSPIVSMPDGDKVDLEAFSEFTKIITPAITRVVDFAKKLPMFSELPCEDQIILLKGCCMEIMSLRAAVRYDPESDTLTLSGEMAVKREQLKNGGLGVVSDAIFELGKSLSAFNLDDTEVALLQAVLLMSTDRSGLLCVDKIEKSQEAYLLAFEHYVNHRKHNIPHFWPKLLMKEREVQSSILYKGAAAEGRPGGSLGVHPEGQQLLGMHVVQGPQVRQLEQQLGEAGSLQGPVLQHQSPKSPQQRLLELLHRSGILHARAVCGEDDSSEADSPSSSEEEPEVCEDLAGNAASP
Chain of E-selectin (Homo sapiens) (P16581 whole entry, looked up): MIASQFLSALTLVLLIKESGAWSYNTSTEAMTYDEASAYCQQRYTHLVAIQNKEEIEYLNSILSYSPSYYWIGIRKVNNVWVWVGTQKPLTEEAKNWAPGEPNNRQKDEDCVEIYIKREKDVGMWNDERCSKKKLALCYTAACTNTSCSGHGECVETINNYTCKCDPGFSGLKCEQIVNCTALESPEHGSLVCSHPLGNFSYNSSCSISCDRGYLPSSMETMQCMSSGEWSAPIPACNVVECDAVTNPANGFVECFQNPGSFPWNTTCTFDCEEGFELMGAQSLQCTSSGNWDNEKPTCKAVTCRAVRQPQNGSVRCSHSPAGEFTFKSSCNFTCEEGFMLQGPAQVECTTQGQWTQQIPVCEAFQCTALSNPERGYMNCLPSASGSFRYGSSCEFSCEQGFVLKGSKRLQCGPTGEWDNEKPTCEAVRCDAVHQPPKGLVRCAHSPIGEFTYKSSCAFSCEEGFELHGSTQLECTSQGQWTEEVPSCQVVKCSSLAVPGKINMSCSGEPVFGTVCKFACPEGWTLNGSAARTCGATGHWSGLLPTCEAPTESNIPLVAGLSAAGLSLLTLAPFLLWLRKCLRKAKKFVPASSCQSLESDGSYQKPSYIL
Chain of human Vitamin D Receptor (VDR), VDR (gene 7421) (P11473 whole entry, looked up, the tested form may be a part): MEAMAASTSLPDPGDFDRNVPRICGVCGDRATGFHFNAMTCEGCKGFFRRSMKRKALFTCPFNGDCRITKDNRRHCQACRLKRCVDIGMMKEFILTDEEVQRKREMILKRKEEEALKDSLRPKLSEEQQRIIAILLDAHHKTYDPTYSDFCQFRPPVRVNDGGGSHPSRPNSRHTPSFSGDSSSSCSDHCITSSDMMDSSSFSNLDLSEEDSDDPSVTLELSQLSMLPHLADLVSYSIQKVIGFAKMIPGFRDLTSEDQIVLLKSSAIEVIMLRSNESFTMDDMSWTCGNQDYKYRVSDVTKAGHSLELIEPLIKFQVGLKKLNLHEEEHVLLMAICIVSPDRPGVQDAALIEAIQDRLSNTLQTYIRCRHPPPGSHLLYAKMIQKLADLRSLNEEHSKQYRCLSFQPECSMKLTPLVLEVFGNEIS
Chain of human RAR-related Orphan Receptor beta (RORb), RORB (gene 6096) (Q92753 whole entry, looked up, the tested form may be a part): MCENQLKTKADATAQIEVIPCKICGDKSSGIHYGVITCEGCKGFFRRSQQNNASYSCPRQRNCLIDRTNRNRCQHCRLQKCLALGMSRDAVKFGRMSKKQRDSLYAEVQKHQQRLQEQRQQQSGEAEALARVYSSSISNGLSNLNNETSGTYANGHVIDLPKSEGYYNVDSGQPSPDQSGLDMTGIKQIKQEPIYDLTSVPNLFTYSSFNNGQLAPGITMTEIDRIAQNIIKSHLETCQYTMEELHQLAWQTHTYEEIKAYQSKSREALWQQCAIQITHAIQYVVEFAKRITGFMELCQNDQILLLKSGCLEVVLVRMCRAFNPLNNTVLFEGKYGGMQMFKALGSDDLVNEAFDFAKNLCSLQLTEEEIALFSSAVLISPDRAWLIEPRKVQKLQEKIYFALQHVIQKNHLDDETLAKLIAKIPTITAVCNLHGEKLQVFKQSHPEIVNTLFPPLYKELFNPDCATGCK
Chain of human Retinoic Acid Receptor gamma (RARg), RARG (gene 5916) (P13631 whole entry, looked up, the tested form may be a part): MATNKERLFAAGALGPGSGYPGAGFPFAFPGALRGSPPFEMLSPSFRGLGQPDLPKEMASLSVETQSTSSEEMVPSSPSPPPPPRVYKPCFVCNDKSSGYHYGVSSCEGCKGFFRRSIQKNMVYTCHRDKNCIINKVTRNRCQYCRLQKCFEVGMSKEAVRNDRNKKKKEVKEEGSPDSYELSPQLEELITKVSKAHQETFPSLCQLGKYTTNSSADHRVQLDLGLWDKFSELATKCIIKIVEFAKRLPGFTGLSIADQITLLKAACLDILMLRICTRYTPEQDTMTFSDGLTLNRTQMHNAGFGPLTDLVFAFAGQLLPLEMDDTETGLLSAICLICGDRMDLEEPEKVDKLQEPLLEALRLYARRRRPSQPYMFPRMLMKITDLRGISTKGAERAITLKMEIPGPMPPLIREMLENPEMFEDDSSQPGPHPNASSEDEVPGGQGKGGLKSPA

Consider `ClC1(Cl)C2(Cl)C3(Cl)C4(Cl)C(Cl)(Cl)C5(Cl)C3(Cl)C1(Cl)C5(Cl)C24Cl` (stereo not drawn), for which the compound was called inactive in test [1], in [2], in test [3], in [4], in test [5] and in test [6]. The outcome in [7], in [8], in [9], in [10], in test [11] and in test [12] was inactive. Further, the outcome in test [13] and in [14] was inactive.
Regarding `Cl/C=C/Cl`, in test [1], the outcome was inactive.
For `OCc1ccco1`, the compound was classed as inactive in [1], in test [15], in test [16], in [2], in test [3] and in test [5]. For the same compound, the outcome in test [6], in test [7], in [8], in [9], in [10] and in [11] was inactive. For the same compound, the result in [12], in test [13] and in test [14] was inactive.
In the case of `O=C(NCO)NCO`, the compound was called inactive in test [15] and in test [16].
`O=C/C=C/c1ccccc1`: the result in test [1], in test [16], in test [17] and in test [9] was inactive.
For `CCC(=O)c1ccccc1`, the call in test [1], in test [16], in test [18] and in [9] was inactive.
For the compound `CC(C)(OO)c1ccccc1`, the compound was classed as inactive in test [1], in test [17], in test [2], in test [3], in test [5] and in test [6]. Moreover, the result in [7], in [8], in test [9], in [10], in test [11] and in [12] was inactive. In addition, the result in test [19], in [13] and in test [14] was inactive.
Regarding `O=c1[nH]c(=O)[nH]c(=O)[nH]1`, the call in test [1], in test [15], in [16], in [17], in test [18] and in test [2] was inactive. Also, the result in test [3], in test [4], in test [5], in [6], in [7] and in test [8] was inactive. Moreover, the compound was classed as inactive in test [9], in test [10], in test [11], in test [12], in test [13] and in [14].
Take `Nc1cccc(Cl)c1`: the compound was called inactive in test [1], in [17], in test [18] and in test [9].
Turning to `CC(C)(c1ccc(OCC2CO2)cc1)c1ccc(OCC2CO2)cc1` (stereo not drawn), the compound was classed as inactive in [15] and in test [16].
For the compound `COc1ccc(C=O)cc1OC`, the outcome in [1], in test [15] and in [16] was inactive.
Take `CC(C)C1CCC(Cc2ccc(Cl)cc2)C1(O)Cn1cncn1` (stereo not drawn): the outcome in [20], in test [16] and in test [9] was inactive.
In the case of `CCCCCCCCC(=O)NCc1ccc(O)c(OC)c1`, the compound was called inactive in test [20], in test [2], in [3], in test [7], in [8] and in [9]. Besides, the outcome in test [10], in test [11], in [12] and in [14] was inactive. Besides, the AC50 is 3.97 µM (active) in [5], 20 µM (active) in test [6] and 20 µM (active) in [13].
`CC(=[OH+])/C=C(/C)[O-].CC(=[OH+])/C=C(/C)[O-].CC(=[OH+])/C=C(/C)[O-].[Al]`: the result in [1], in test [15], in test [16], in [17] and in test [9] was inactive.
